Active and inactive are the calls of the source. The calls were made as follows: active = hit-call score of the fitted dose curve at least 0.9, where 1 is the maximum; inactive = score below 0.9.
Key:
[1] = read-out: Human Leukocyte Antigen - DR isotype (HLADR), HLA-DRA (gene 3122); experiment: BSK_3C_HLADR: BioMAP Diversity Plus: 3C Assay for Human Leukocyte Antigen - DR isotype (HLADR) Biomarker Activity (AID 2283019); settings: primary human endothelial cells (HUVEC); actives raise or lower the signal
How it was run: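 Primary human umbilical vein endothelial cells (3C system) were dosed with compound and cell-surface HLA-DR was quantified by ELISA at 24 h. Activity was fitted bidirectionally against DMSO as negative control and baseline.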

[2] = read-out: Interleukin-8 (IL8), CXCL8 (gene 3576); experiment: BSK_3C_IL8: BioMAP Diversity Plus: 3C Assay for Interleukin-8 (IL8) Biomarker Activity (AID 2283020); settings: primary human endothelial cells (HUVEC); actives raise or lower the signal
How it was run: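 IL-8 was measured by ELISA in HUVEC cultures 24 h after chemical dosing, with gain or loss of signal fitted relative to DMSO. Parallel SRB total-protein staining tracked overt cytotoxicity.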

[3] = read-out: Monokine induced gamma interferon (MIG), CXCL9 (gene 4283); experiment: BSK_3C_MIG: BioMAP Diversity Plus: 3C Assay for Monokine induced gamma interferon (MIG) Biomarker Activity (AID 2283021); settings: primary human endothelial cells (HUVEC); actives raise or lower the signal
How it was run: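 ELISA measurement of MIG in human umbilical vein endothelial cells 24 h after treatment. Cytotoxicity tracked by SRB staining in parallel cultures; gain or loss of signal fitted relative to DMSO.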

[4] = read-out: Matrix Metallopeptidase 1 (MMP1), MMP1 (gene 4312); experiment: BSK_BE3C_MMP1: BioMAP Diversity Plus: BE3C Assay for Matrix Metallopeptidase 1 (MMP1) Biomarker Activity (AID 2283024); settings: primary human bronchial epithelial cells; actives raise or lower the signal
How it was run: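 ELISA measurement of MMP-1 after 24 h compound exposure of primary human bronchial epithelial cells. Changes in either direction fitted relative to DMSO; parallel SRB staining checked overt cytotoxicity.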

[5] = BSK_3C_Vis: BioMAP Diversity Plus: 3C Assay for Morphology Visualization (AID 2283025); settings: primary human endothelial cells (HUVEC);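 also: fitted both ways so gain or loss versus DMSO counts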;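 as to AC50: light microscopy image of cell morphology used as background control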
How it was run: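 Light-microscopy visualization of HUVEC cultures at 24 h post-treatment, with DMSO as baseline for bidirectional fitting.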

[6] = read-out: Pselectin, SELP (gene 6403); experiment: BSK_4H_Pselectin: BioMAP Diversity Plus: 4H Assay for Pselectin Biomarker Activity (AID 2283026); settings: primary human endothelial cells (HUVEC); actives raise or lower the signal
How it was run: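 ELISA of surface P-selectin on HUVEC, 24 h after dosing, with parallel SRB staining (0.1% after 10% TCA fixation, 560 nm) for overt cytotoxicity. Activity fitted in both directions relative to DMSO.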

[7] = BSK_4H_SRB: Viability Assessment in the BioMAP Diversity Plus: 4H Assay (AID 2283027); settings: primary human endothelial cells (HUVEC);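 also: cells exposed to compound for 24 h before staining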
How it was run: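 Cytotoxicity read-out in primary human endothelial cells: after 24 h compound exposure, cells were TCA-fixed (10%), stained with 0.1% SRB and absorbance taken at 560 nm. Values fitted in both directions relative to DMSO.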

[8] = read-out: Thrombomodulin, THBD (gene 7056); experiment: BSK_3C_Thrombomodulin: BioMAP Diversity Plus: 3C Assay for Thrombomodulin Biomarker Activity (AID 2283029); settings: primary human endothelial cells (HUVEC); actives raise or lower the signal
How it was run: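 ELISA measurement of thrombomodulin on HUVEC surface 24 h after chemical dosing; activity fitted in both directions relative to DMSO vehicle.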

[9] = read-out: Urokinase-type plasminogen activator receptor (uPAR), PLAUR (gene 5329); experiment: BSK_4H_uPAR: BioMAP Diversity Plus: 4H Assay for Urokinase-type plasminogen activator receptor (uPAR) Biomarker Activity (AID 2283030); settings: primary human endothelial cells (HUVEC); actives raise or lower the signal
How it was run: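 Primary human umbilical vein endothelial cells were exposed to chemical for 24 h before cell-surface uPAR was quantified by ELISA. Activity was fitted bidirectionally against the DMSO negative control baseline.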

[10] = read-out: Vascular endothelial growth factor receptor 2 (Homo sapiens) (UniProt P35968); experiment: BSK_4H_VEGFRII: BioMAP Diversity Plus: 4H Assay for Vascular endothelial growth factor receptor 2 (VEGFR2) Biomarker Activity (AID 2283031); settings: primary human endothelial cells (HUVEC); actives raise or lower the signal
How it was run: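 Primary human umbilical vein endothelial cells in the BioMAP 4H system were dosed with test chemical, and 24 h later VEGFRII was measured by ELISA. Activity was fitted bidirectionally against DMSO as negative control and baseline.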

[11] = read-out: Human Leukocyte Antigen - DR isotype (HLADR), HLA-DRA (gene 3122); experiment: BSK_BE3C_HLADR: BioMAP Diversity Plus: BE3C Assay for Human Leukocyte Antigen - DR isotype (HLADR) Biomarker Activity (AID 2283032); settings: primary human bronchial epithelial cells; actives raise or lower the signal
How it was run: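 Cell-surface HLA-DR ELISA readout at 24 h after dosing in the BE3C primary human lung bronchial epithelial system; gain or loss of signal against DMSO, with parallel sulforhodamine B staining of total protein for overt cytotoxicity.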

[12] = read-out: Interferon-gamma inducible Protein 10 (IP10), CXCL10 (gene 3627); experiment: BSK_BE3C_IP10: BioMAP Diversity Plus: BE3C Assay for Interferon-gamma inducible Protein 10 (IP10) Biomarker Activity (AID 2283034); settings: primary human bronchial epithelial cells; actives raise or lower the signal
How it was run: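 IP-10 quantified by ELISA in human primary bronchial epithelial cell cultures at 24 hours post-dosing. Gain or loss of signal fitted relative to DMSO; parallel SRB staining assessed overt cytotoxicity.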

[13] = read-out: Monokine induced gamma interferon (MIG), CXCL9 (gene 4283); experiment: BSK_BE3C_MIG: BioMAP Diversity Plus: BE3C Assay for Monokine induced gamma interferon (MIG) Biomarker Activity (AID 2283035); settings: primary human bronchial epithelial cells; actives raise or lower the signal;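 also: MIG protein measured by ELISA in BE3C cultures after 24 h of dosing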
How it was run: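 ELISA quantified MIG after 24 h exposure of primary bronchial epithelial cultures, analysed in both directions relative to DMSO. Cytotoxicity tracked in parallel cultures by sulforhodamine B staining.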

[14] = read-out: Transforming growth factor beta 1 (TGFb1), TGFB1 (gene 7040); experiment: BSK_BE3C_TGFb1: BioMAP Diversity Plus: BE3C Assay for Transforming growth factor beta 1 (TGFb1) Biomarker Activity (AID 2283036;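 also: TGF-b1 protein level measured by ELISA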); settings: primary human bronchial epithelial cells; actives raise or lower the signal
How it was run: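 ELISA readout of TGF-b1 from human lung bronchial epithelial primary cells, taken 24 h post-treatment. Gain or loss of signal fitted relative to DMSO baseline, with parallel SRB staining for overt cytotoxicity.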

[15] = read-out: Plasminogen activator inhibitor-1 (PAI1), SERPINE1 (gene 5054); experiment: BSK_BE3C_PAI1: BioMAP Diversity Plus: BE3C Assay for Plasminogen activator inhibitor-1 (PAI1) Biomarker Activity (AID 2283037); settings: primary human bronchial epithelial cells; actives raise or lower the signal
How it was run: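 PAI-1 was measured by ELISA in human primary bronchial epithelial cultures 24 h after chemical dosing, with cytotoxicity checked by SRB total-protein staining in parallel cultures. Activity was fitted in both directions relative to DMSO.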

[16] = read-out: urokinase plasminogen activator (uPA), PLAU (gene 5328); experiment: BSK_BE3C_uPA: BioMAP Diversity Plus: BE3C Assay for urokinase plasminogen activator (uPA) Biomarker Activity (AID 2283038); settings: primary human bronchial epithelial cells; actives raise or lower the signal;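 also: uPA protein level quantified by ELISA in cell cultures; uPA read one day after compound addition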
How it was run: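 Human primary bronchial epithelial cells were exposed to chemical for 24 h, then uPA levels were measured by ELISA. Responses were fitted bidirectionally against DMSO as negative control and baseline. Parallel SRB staining of total protein gauged overt cytotoxicity.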

[17] = read-out: Urokinase-type plasminogen activator receptor (uPAR), PLAUR (gene 5329); experiment: BSK_BE3C_uPAR: BioMAP Diversity Plus: BE3C Assay for Urokinase-type plasminogen activator receptor (uPAR) Biomarker Activity (AID 2283039); settings: primary human bronchial epithelial cells; actives raise or lower the signal;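 also: cells exposed to compound for one day before measurement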
How it was run: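 uPAR levels were measured by ELISA after 24 h compound treatment of primary human bronchial epithelial cells, fitted in both directions relative to DMSO. Parallel SRB staining served as the cytotoxicity read-out.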

[18] = read-out: Vascular cell adhesion molecule 1 (VCAM1), VCAM1 (gene 7412); experiment: BSK_4H_VCAM1: BioMAP Diversity Plus: 4H Assay for Vascular cell adhesion molecule 1 (VCAM1) Biomarker Activity (AID 2283033); settings: primary human endothelial cells (HUVEC); actives raise or lower the signal;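 also: cell-surface VCAM-1 protein measured by ELISA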
How it was run: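 VCAM-1 ELISA read 24 h after chemical dosing of HUVEC in the BioMAP 4H system, with gain or loss of signal fitted relative to DMSO. Parallel SRB staining (560 nm) checked overt cytotoxicity.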

[19] = BSK_BE3C_SRB: Viability Assessment in the BioMAP Diversity Plus: BE3C Assay (AID 2283028); settings: primary human bronchial epithelial cells
How it was run: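 Human primary bronchial epithelial cells were exposed to test chemicals for 24 h. Total protein in parallel cultures was then measured by staining with 0.1% sulforhodamine B after 10% TCA fixation, with absorbance read at 560 nm. Activity was fitted bidirectionally against DMSO.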

Measured: AC50

C#C[C@]1(O)CC[C@H]2[C@@H]3CCC4=CC(=O)CC[C@@H]4[C@H]3CC[C@@]21CC
active: [1] 20 µM | [4] 3.16 µM
not listed: [18] | [19]
inactive: all other assays above

S=C([S-])NCCNC(=S)[S-].[Mn+2]
active: [1] 29.7 µM | [5] 39 µM | [6] 27.8 µM | [11] 30.5 µM
not listed: [18] | [19]
inactive: all other assays above

COc1nc(C)nc(NC(=O)NS(=O)(=O)c2ccccc2OCCCl)n1
not listed: [18] | [19]
inactive: all other assays above

CCCN(CCC)C(=O)SCC
not listed: [18] | [19]
inactive: all other assays above

c1ccc2[nH]c(-c3cscn3)nc2c1
not listed: [19]
inactive: all other assays above

COc1c(Cl)ccc(Cl)c1C(=O)O
not listed: [10]
inactive: all other assays above

CCCCOC(=O)[C@@H](C)Oc1ccc(Oc2ccc(C(F)(F)F)cn2)cc1
active: [5] 39 µM
not listed: [18] | [19]
inactive: all other assays above

CCOC(=O)NCCOc1ccc(Oc2ccccc2)cc1
active: [1] 25.5 µM | [2] 15 µM | [5] 39 µM | [11] 15.7 µM
not listed: [19]
inactive: all other assays above

CCSC(=O)N(CC(C)C)CC(C)C
not listed: [18]
inactive: all other assays above

From PubChem BioAssay (EPA / NIEHS)
